# Laboratory results from PubChem BioAssay (Tox21).
# A number with no mark means an inactive call. Inconclusive results are not listed. Where a call stands in place of a potency, no number is given. The source made the active and inactive calls. Unless noted, the call rests on the fitted dose curve; in most records, active means well fitted curve in the direction sought with a large enough effect in the repeat runs; inconclusive means weak or mixed curves; inactive means no such curve, though single readings can be large; an effect the other way counts as inactive or inconclusive.
# How the values were obtained:
# [1] = qHTS assay for small molecule agonists of the p53 signaling pathway (AID 651631; calls by dose curve; further: nearly all actives have a fitted effect of over 15% in size)
# Outline: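 Readout was fluorescence from the LiveBLAzer FRET substrate, applied for 2 h at room temperature after 16 h compound exposure at 37 °C. Cells were the p53RE-bla HCT-116 line, with beta-lactamase driven by p53 response elements.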
# [2] = qHTS assay for small molecules that induce genotoxicity in human embryonic kidney cells expressing luciferase-tagged ATAD5 (AID 651632); further: nearly all actives have a fitted effect of over 15% in size; further: potency means the concentration at half of the fitted maximal effect
# Outline: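 Cells were seeded at 2,000 per well, dosed with compound, and incubated 16 hr at 37C in 5% CO2. Luciferase activity was then quantified after a 30 min room-temperature incubation with Amplite.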
# [3] = qHTS assay for small molecule agonists of the p53 signaling pathway - cell viability (AID 651633; calls by dose curve; further: series mostly up to about 83 µM; nearly all actives have a fitted effect of over 30% in size)
# Outline: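 Viability counter-read: CellTiter-Glo luminescence (30 min, room temperature) in the same p53RE-bla plates. These plates had been exposed to compounds for 16 h at 37 C.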
# [4] = qHTS assay for small molecules that induce genotoxicity in human embryonic kidney cells expressing luciferase-tagged ATAD5 - cell viability (AID 651634; calls by dose curve; further: nearly all actives have a fitted effect of over 25% in size)
# Outline: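 Cells (HEK293T, luciferase-tagged ATAD5) are seeded at 2,000 per well, dosed with compound or DMSO vehicle, and incubated 15.5 hr at 37C and 5% CO2. CellTiter-Fluor is added for 30 min before fluorescence is measured.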
# [5] = qHTS assay for small molecule disruptors of the mitochondrial membrane potential - cell viability (AID 720634; calls by dose curve;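 further: human HepG2 liver cancer cells; series mostly up to about 83 µM; nearly all actives have a fitted effect of over 20% in size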)
# Outline: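 Cytotoxicity was measured by ATP quantitation in HepG2 wells that had first been treated with compound for 1 hr and stained with m-MPI dye; CellTiter-Glo incubation was 30 min at room temperature.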
# [6] = qHTS assay for small molecule disruptors of the mitochondrial membrane potential (AID 720635); further: potency means the concentration at half of the fitted maximal effect
# Outline: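 Mitochondrial membrane potential tracked with Mito-MPS dye, red aggregates (ex 540/em 590 nm) against green monomers (ex 490/em 535 nm). Compound treatment 1 hr at 37C, dye 30 min in HepG2.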
# [7] = qHTS assay to test for compound auto fluorescence at 590 nm (red) in HepG2 cells (AID 720674)
# Outline: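 Red autofluorescence (Ex/Em 540/590 nm, Rose Bengal sodium equivalents) was measured in HepG2 cells, 2,000 per well in MEM plus 10% FBS, plated overnight at 37 C. Readings were taken 1 hr after adding 23 nL compound or DMSO, at 37 C and 5% CO2.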
# [8] = qHTS assay to test for compound auto fluorescence at 535 nm (green) in HepG2 cells (AID 720675)
# [9] = qHTS assay to test for compound auto fluorescence at 460 nm (blue) in HEK293 cells (AID 720678)
# Outline: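 HEK293 cells (2,000 per well, medium with 10% dialyzed FBS) attached for 4-5 hr at 37C, then received compound and stood overnight at 37C, 5% CO2. Blue fluorescence was read at Ex/Em 405/460 nm and expressed relative to triamterene.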
# [10] = qHTS assay to test for compound auto fluorescence at 590 nm (red) in HEK293 cells (AID 720679)
# Outline: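 HEK293 cells (2,000/well, medium with 10% dialyzed FBS) attached for 4-5 hr at 37C, received 23 nL compound and were incubated overnight at 37C, 5% CO2. Red fluorescence was then read at 540/590nm Ex/Em, referenced to Rose Bengal sodium.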
SMILES,Potency [1],Potency [2],Potency [3],Potency [4],outcome [5],Potency [6],outcome [7],outcome [8],outcome [9],outcome [10],"fluorescence, relative to Rose Bengal [7]","fluorescence, % of fluorescein control [8]","fluorescence, % of triamterene [9]","fluorescence, % of fluorescent control [10]"
COc1cc(-c2ccc(=O)[nH]n2)ccc1OC(F)F,inactive,13.3 µM (active),inactive,inactive,inactive,inactive,inactive,inactive,inactive,inactive,,,,
CC(C(=O)O)c1cccc(Oc2ccccc2)c1 (stereo not given),inactive,inactive,inactive,inactive,inactive,inactive,,,,,-0.601% [at 18.6 µM],0.0036% [at 18.6 µM],0.0483% [at 18.6 µM],-0.0737% [at 18.6 µM]
CCCC(C)C(=O)OCC (stereo not given),inactive,inactive,inactive,inactive,inactive,inactive,inactive,inactive,inactive,inactive,,,,
c1ccc(CCc2ccccc2)cc1,inactive,inactive,inactive,inactive,inactive,inactive,inactive,inactive,inactive,inactive,,,,
O=C(CO)[C@@H](O)[C@H](O)[C@H](O)CO,inactive,inactive,inactive,inactive,inactive,inactive,inactive,inactive,inactive,inactive,,,,
CC/C=C\CCOC(C)OCC (stereo not given),inactive,inactive,inactive,inactive,inactive,inactive,inactive,inactive,inactive,inactive,,,,
CC(C)(CCC(=O)O)C(=O)O,inactive,inactive,inactive,inactive,inactive,inactive,inactive,inactive,inactive,inactive,,,,
O=C1CCCCCCCCCCCCCCO1,inactive,inactive,inactive,inactive,inactive,inactive,inactive,inactive,inactive,,,,,
C[C@@H]1CCC[C@H](C)N1,inactive,inactive,inactive,inactive,inactive,inactive,,,,,0.289% [at 18.6 µM],0.0643% [at 18.6 µM],0.0181% [at 18.6 µM],0.0043% [at 18.6 µM]
CC1(C)OC[C@@H](COC(=O)CCc2ccc(OC[C@@H](O)CNCCNC(=O)N3CCOCC3)cc2)O1,inactive,inactive,inactive,inactive,inactive,inactive,inactive,inactive,inactive,,,,,
COCCOC[C@H](CC1(C(=O)NC2CCC(C(=O)O)CC2)CCCC1)C(=O)Oc1ccc2c(c1)CCC2 (stereo not given in full),inactive,inactive,inactive,inactive,inactive,inactive,inactive,inactive,inactive,inactive,,,,
C[N+]1(C)CCCC(OC(=O)C(O)(c2ccccc2)c2ccccc2)C1 (stereo not given),inactive,inactive,inactive,inactive,inactive,inactive,,,,,0.011% [at 18.6 µM],-0.152% [at 18.6 µM],0.0818% [at 18.6 µM],0.215% [at 18.6 µM]
O=C(c1ccccc1)C1(O)CCCCC1,inactive,inactive,inactive,inactive,inactive,inactive,inactive,inactive,inactive,inactive,,,,
CCCO[Si](OCCC)(OCCC)OCCC,inactive,inactive,inactive,inactive,inactive,inactive,inactive,inactive,inactive,inactive,,,,
CC[C@H]1OC(=O)[C@H](C)[C@@H](O[C@H]2C[C@@](C)(OC)[C@@H](O)[C@H](C)O2)[C@H](C)[C@@H](O[C@@H]2O[C@H](C)C[C@H](N(C)C)[C@H]2O)[C@](C)(OC)C[C@@H](C)C(=O)[C@H](C)[C@@H](O)[C@]1(C)O,inactive,inactive,inactive,inactive,inactive,inactive,inactive,inactive,inactive,inactive,,,,
COc1cc(C)nc(-n2nc(C)cc2OC)n1,inactive,inactive,inactive,inactive,inactive,inactive,,,,,-0.559% [at 18.6 µM],0.0331% [at 18.6 µM],0.0208% [at 18.6 µM],-0.0061% [at 18.6 µM]
CC(C)(C)C(=O)c1ccccc1,inactive,inactive,inactive,inactive,inactive,inactive,inactive,inactive,inactive,inactive,,,,
CC(C)(C)C(=O)Oc1ccc(S(=O)(=O)Nc2ccccc2C(=O)NCC(=O)O)cc1,inactive,inactive,inactive,inactive,inactive,inactive,inactive,inactive,inactive,,,,,
NCCCC[C@H](N[C@@H](CCc1ccccc1)C(=O)O)C(=O)N1CCC[C@H]1C(=O)O,inactive,inactive,inactive,inactive,inactive,inactive,,,,,0.575% [at 18.6 µM],-0.177% [at 18.6 µM],-0.377% [at 18.6 µM],-0.247% [at 18.6 µM]
CC12CCC(C(=O)C1=O)C2(C)C (stereo not given),inactive,inactive,inactive,inactive,inactive,inactive,inactive,inactive,inactive,inactive,,,,
NC(=O)N[C@@H](CCC(=O)O)C(=O)O,inactive,inactive,inactive,inactive,inactive,inactive,inactive,inactive,inactive,,,,,
CCCCCC(C)N (stereo not given),inactive,inactive,inactive,inactive,inactive,inactive,inactive,inactive,inactive,inactive,,,,
C=CN1CCCCCC1=O,inactive,inactive,inactive,inactive,inactive,inactive,inactive,inactive,inactive,,,,,

SMILES,Potency [1],Potency [2],Potency [3],Potency [4],outcome [5],Potency [6],outcome [7],outcome [8],outcome [9],outcome [10],"fluorescence, relative to Rose Bengal [7]","fluorescence, % of fluorescein control [8]","fluorescence, % of triamterene [9]","fluorescence, % of fluorescent control [10]"
CC1=NS(=O)(=O)c2cc(Cl)ccc2N1,inactive,inactive,inactive,inactive,inactive,inactive,inactive,inactive,,inactive,,,,
CCN1CCOCC1,inactive,inactive,inactive,inactive,inactive,inactive,inactive,inactive,inactive,inactive,,,,
CC(=O)c1cnccn1,inactive,inactive,inactive,inactive,inactive,inactive,inactive,inactive,inactive,,,,,
CCNS(=O)(=O)c1ccc(C)cc1,inactive,inactive,inactive,inactive,inactive,inactive,inactive,inactive,inactive,,,,,
CC(CC=O)CC(C)(C)C (stereo not given),inactive,inactive,inactive,inactive,inactive,inactive,inactive,inactive,inactive,inactive,,,,
Nc1ccncc1N,inactive,inactive,inactive,inactive,inactive,inactive,inactive,inactive,inactive,,,,,
C[C@H]1C[C@H]2[C@@H]3CCC4=CC(=O)C=C[C@]4(C)[C@H]3C(=O)C[C@]2(C)[C@@]1(O)C(=O)CO,inactive,inactive,inactive,inactive,inactive,inactive,inactive,inactive,inactive,inactive,,,,
C[N+]1(CC2COC(c3ccccc3)(c3ccccc3)O2)CCCCC1 (stereo not given),inactive,inactive,inactive,inactive,inactive,inactive,inactive,inactive,inactive,inactive,,,,
Cc1cccc(C)c1NC(=O)CC12CCCN1CCC2,inactive,inactive,inactive,inactive,inactive,inactive,inactive,inactive,inactive,,,,,
O=S(=O)(O)c1cccc2ccccc12,inactive,inactive,inactive,inactive,inactive,inactive,inactive,inactive,inactive,,,,,
CC(COc1ccccc1)NN (stereo not given),inactive,inactive,inactive,inactive,inactive,inactive,inactive,inactive,inactive,inactive,,,,
CC(=O)Oc1cccc(C)c1,inactive,inactive,inactive,inactive,inactive,inactive,inactive,inactive,inactive,inactive,,,,
CC(C)NNC(=O)c1ccncc1,inactive,inactive,inactive,inactive,inactive,inactive,inactive,,inactive,inactive,,,,
CC1=CCC(O)(C(C)C)CC1 (stereo not given),inactive,inactive,inactive,inactive,inactive,,inactive,inactive,inactive,inactive,,,,
O=Cc1cccc(Br)c1,inactive,inactive,inactive,inactive,inactive,inactive,inactive,,inactive,inactive,,,,
CCCCOCCOC(=O)CCCCCCCCC(=O)OCCOCCCC,inactive,inactive,inactive,inactive,inactive,,inactive,inactive,inactive,inactive,,,,
c1ccc2sc(SN3CCOCC3)nc2c1,inactive,inactive,inactive,inactive,inactive,,inactive,inactive,inactive,inactive,,,,
C=CCOCC(O)CO (stereo not given),inactive,inactive,inactive,inactive,inactive,,inactive,inactive,inactive,inactive,,,,
CC(C)=CCC/C(C)=C/C#N,inactive,inactive,inactive,inactive,inactive,,inactive,inactive,inactive,,,,,
[K+],inactive,inactive,inactive,inactive,inactive,,inactive,inactive,inactive,inactive,,,,
CN(C)CCN(C)CCN(C)C,inactive,inactive,inactive,inactive,inactive,,inactive,inactive,inactive,,,,,
CC(C#N)(CCC(=O)O)N=NC(C)(C#N)CCC(=O)O (stereo not given),inactive,inactive,inactive,inactive,inactive,inactive,inactive,inactive,,inactive,,,,
CC(C)(C)OC(=O)c1cccc(N)c1,inactive,inactive,inactive,inactive,inactive,35.3 µM (active),inactive,,inactive,,,,,
